Laboratory results from PubChem BioAssay AID1117263 (The Scripps Research Institute Molecular Screening Center, 2014).
The whole screen tested about 2,300 compounds, of which about 300 (13%) were called active.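 The calls were made as follows: active = mean inhibition of the replicates above the hit cutoff set in the primary screen (cut at about 17% in these data); inactive = the rest.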 A selection follows.

target: Sialate O-acetylesterase (Homo sapiens) (UniProt Q9HAT2); assay: human SIAE inhibitors, retest, confirmation, biochemical, fluorescence polarization, FP-Rh probe, triplicate (AID 1117263); details: SIAE FP-Rh activity-based probe, at 9.66 µM, active compounds read high;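 also: 0% = SIAE with DMSO and probe and 100% = probe without SIAE; inhibitors lower polarization as more probe stays unbound to SIAE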
Sequence (Q9HAT2 whole entry, looked up): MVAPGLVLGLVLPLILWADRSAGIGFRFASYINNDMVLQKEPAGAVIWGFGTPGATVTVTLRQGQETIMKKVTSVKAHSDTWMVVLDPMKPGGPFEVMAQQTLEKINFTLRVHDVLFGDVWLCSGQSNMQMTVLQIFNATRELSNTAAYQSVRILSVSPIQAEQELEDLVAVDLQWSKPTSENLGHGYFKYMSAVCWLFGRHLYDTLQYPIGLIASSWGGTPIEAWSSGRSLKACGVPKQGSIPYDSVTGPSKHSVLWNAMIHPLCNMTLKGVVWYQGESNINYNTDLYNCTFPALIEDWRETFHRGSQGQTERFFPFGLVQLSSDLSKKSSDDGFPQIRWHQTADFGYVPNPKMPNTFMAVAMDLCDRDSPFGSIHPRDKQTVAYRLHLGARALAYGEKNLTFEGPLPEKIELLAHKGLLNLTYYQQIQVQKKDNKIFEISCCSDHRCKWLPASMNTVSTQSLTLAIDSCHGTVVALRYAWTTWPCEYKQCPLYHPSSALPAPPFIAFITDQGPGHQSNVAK

inhibition, active:
COc1ccc(/C=N/NC(=O)c2ccncc2)cc1CN1CCCc2ccccc21 22.8%, Nc1ncnc2c1ncn2[C@@H]1O[C@H](C(=O)NCC(F)(F)F)[C@@H](O)[C@H]1O 44.1%, CCCCC[C@H](C)N1C[C@@H](COCc2ccccc2)Oc2cc(N3CC[C@@H](N(C)C)C3)ccc2S1(=O)=O 23.2%, Oc1ccc(C2Nc3cccc4cccc(c34)N2)cc1 29.6%, S=C(NCCCc1cnc[nH]1)NCCCN(Cc1ccc(Cl)c(Cl)c1)c1ccc(Br)cn1 30.6%

inhibition, inactive:
COc1ccc(N2CCN(c3ccc([N+](=O)[O-])nc3)CC2)cc1 8%, Cc1ccc(OCC(=O)Nc2ccc(-c3nnc(-c4ccco4)o3)cc2)cc1 -15.4%, O=C(O)c1ccccc1N=N/C(=N/Nc1cc(S(=O)(=O)O)ccc1O)c1ccccc1 9.57%, O=C(NN=C1CCC(=NNC(=O)c2cccnc2)CC1)c1cccnc1 6.57%, Oc1ccc(N=Cc2sc3ccccc3c2Cl)cc1 -0.14%, COc1ccc(-c2cc(C(=O)NC(Cc3c[nH]c4ccccc34)C(=O)O)c(C)o2)cc1OC (configuration not stated) 10.6%, Cc1ccc(Nc2nc(-c3ccc(O)cc3O)cs2)nc1 9.2%, COc1ccc2nc(Nc3nc4cc5c(cc4s3)OCCO5)sc2c1 0.67%, CCOC(=O)c1c(C)nn(-c2ncccc2NC(=O)CCC(=O)O)c1C -3.52%, CCn1c(=O)n(CC)c2cc(N3CCCC3)c(NC(=O)c3ccccc3Br)cc21 2.42%, Cc1ccc(NC(=S)NCCN2CCOCC2)cc1 2.38%, O=C(CSc1ccc(-c2ccco2)nn1)Nc1cccc(F)c1 0.25%, CC(C)(O)C#Cc1ccc(C(=O)N2CCC(C(N)=O)(N3CCCCC3)CC2)cc1 2.82%, Cc1ccnc(NS(=O)(=O)c2ccc(NC(=O)c3ccc(S(=O)(=O)N4CCOCC4)cc3)cc2)n1 1.77%, COc1ccc(CCNc2ncnc3nc[nH]c23)cc1OC -2.94%, NS(=O)(=O)c1ccc(NC(=O)COC(=O)c2c3c(nc4ccccc24)/C(=C\c2ccc4c(c2)OCO4)CCC3)cc1 -152%, CCOc1cc(N2CCOCC2)c(OCC)cc1NC(=O)COc1cccc2cccnc12 8.9%, Oc1ccccc1C1=NN(c2ccccc2)C(c2ccccc2)C1 (configuration not stated) 6.69%, COc1ccc(C2C(C(C)=O)=C(O)C(=O)N2CCc2c[nH]c3ccccc23)cc1 (configuration not stated) 0.13%, CC(C)/C=N/NC(=O)c1cc(Br)ccc1O 4.2%, CNC(=S)NNC(=O)c1oc2nc(-c3ccccc3)cc(-c3ccco3)c2c1N 3.72%, Oc1ccc(/C=N/N(Cc2ccccc2)c2ccccc2)cc1 9.47%, Oc1ccc2ccc3cccc[n+]3c2c1 4.67%, CCOC(=O)C(=O)C1C(=O)Nc2ccccc21 (configuration not stated) 6.34%, O=C(Nc1cccc(Cc2ccccc2)c1)Nc1ccc2nc([C@@H]3O[C@H](CO)[C@@H](O)[C@H](O)[C@H]3O)[nH]c2c1 10.5%, CCOC(=O)N1CCN(C(=O)CSc2ccc(Cl)cc2)CC1 -2.01%, Cc1cccc(C2c3c(n(C)c(=O)n(C)c3=O)N=C3c4ccccc4C(=O)C32)c1 (configuration not stated) -3.19%, CCOC(=O)/C(N=Nc1cc(C(=O)O)cc(C(=O)O)c1)=C(\O)CCl 2.21%, NNc1nc2c(Cl)cccc2s1 5.82%, CC(=O)Nc1ccc(S(=O)(=O)Nc2ccc(N3CCCCC3)cc2)cc1 4.68%, COC(=O)C(C)Sc1ccc2nnc(-c3cccc(F)c3)n2n1 (configuration not stated) -0.98%, COC(=O)C1=C(NC(=O)C(C)(C)C)CCS1 0.95%, CC(=O)Nc1cccc([N+](=O)[O-])c1 1.2%, O=C(Nc1ccccc1N1CCCC1)c1ccc(F)c(S(=O)(=O)N2CCOCC2)c1 -3.75%, CNC(=S)N/N=C/c1cn(Cc2ccc(C)cc2)c2ccccc12 9.36%, CCOc1ccc(Cn2c(SCCCCC#N)nc3c2c(=O)n(C)c(=O)n3C)cc1OCC 3.27%, Cc1nc(-c2ccc(Cl)cc2)sc1C(=O)NN -2.12%
